SARS PLpro yeast: SARS-CoV PLP inhibition in yeast; S. cerevisiae expressing SARS-CoV PLpro, growth rescue; Potency, µM (doses to about 32.9 µM), for the others: top-dose activity, positive = growth rescue, usual class: activators; actives 0.19% (n = 330,000); calls by dose curve; note: potency is the fitted concentration of half-maximal effect; 0% is about no effect; nearly all actives have a fitted effect of over 55% in size
Shiga toxin inh: inhibitors of Shiga toxin in Vero cells | Vero cells, Shiga toxin protein synthesis inhibition reporter | inhibition, % at 38.7 µM | actives 9.2% (n = 290,000) | AID 2315; in the data active = inhibition mostly above about 28%, no sharp cut-off; inactive = mostly below about 43%; note: 0% is about no effect
Pf growth 96h: P. falciparum growth inhibition at 96 hours. P. falciparum luciferase reporter growth, 96 h. Potency, µM (titrated, usually from 28.7 µM), without a hit: at the top dose activity change, negative = inhibition, usual class: inhibitors. actives 6.9% (n = 320,000). AID 504834; note: potency is the fitted concentration of half-maximal effect; % is set by controls: 0 for no effect and ±100 for the full control effect
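P. falciparum expressing integrated firefly luciferase grown in erythrocytes (2% hematocrit, 0.05% parasitemia final) with compounds for 96 hours at 37 C, 5% CO2. Growth inhibition read as loss of luminescence after adding luciferase detection reagent.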
Pf growth 48h: inhibits P. falciparum growth in the first generation, 48 h | P. falciparum luciferase growth in erythrocytes, 48 h | actives 5.9% (n = 310,000) | Potency, µM (top dose mostly 28.7 µM), for inactives: at the top dose activity change, negative = inhibition, most hits filed as inhibitors; note: potency is the fitted concentration of half-maximal effect; % is set by controls: 0 for no effect and ±100 for the full control effect
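Erythrocytes infected with P. falciparum carrying an integrated firefly luciferase reporter (2% hematocrit, 0.1% parasitemia final) were exposed to compounds in RPMI 1640 with 0.5% Albumax at 37 C, 5% CO2. Growth inhibition was scored as reduced luminescence.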
CHX counter: affects cycloheximide protein synthesis inhibition readout, counter-screen | cell reporter, cycloheximide protein synthesis inhibition counterscreen | max response, % | actives 12% (n = 300,000); in the data active = max response mostly above about 13%, no sharp cut-off; inactive = mostly below about 14%; note: read at 38.3 µM for the half of the compounds with a filed dose; 0% is about no effect
AMA1-RON2 inh: AMA1-RON2 (P. falciparum) interaction inhibition; AlphaScreen AMA1-biotinylated RON2 peptide binding; Potency, µM (top dose mostly 58.2 µM), for the others: at the highest dose activity change, negative = inhibition, most hits filed as inhibitors; actives 0.2% (n = 360,000);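 note: potency is the fitted concentration of half-maximal effect; 0% = vehicle wells and -100% = peptide control; nearly all actives have a fitted effect of over 45% in size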
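AMA1 (3D7) with his tag at 25 nM final met compounds first, then biotinylated RON2 peptide at 25 nM; detection used donor plus acceptor beads, 10 µg/mL apiece, read by AlphaScreen after 30 min at room temperature.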
Starred values were filed as active, the others as inactive; i = inactive; ? = inconclusive; · = no result given; + = active, no number; ! = not confirmed by another sample; [ ] = another dose, or the depositor's remark. Shown are actives, neighbours in structure and some others; about 19% of the full set was active somewhere. Unless noted, calls come from the whole dose curve; as a rule, active = well fitted curve in the direction sought with a large enough effect; inconclusive = small, poorly fitted or top-dose-only effect, or another doubt; inactive = no such curve, though single readings can be large; an effect the other way counts as inactive or inconclusive.

SMILES	SARS PLpro yeast	Shiga toxin inh	Pf growth 96h	Pf growth 48h	CHX counter	AMA1-RON2 inh
Cc1ccc(SCCN2CCN(C)CCC2=O)cc1	-1%	77*	64%	40%	28*!	7%
COc1ccc(-c2oc3ccc(N4CCOCC4)cc3c2/C=C/c2ccc(OC)c(OC)c2)cc1	-3%	30*	12µM*	?	12*	0%
Cn1nc(C(=O)NCCOc2ccccc2)c2ccccc2c1=O	-4%	21	8%	0%	12	-19%
CN(C(=O)C1CCCN(c2ncnc3c2nc2n3CCCCC2)C1)c1cccc(Cl)c1 (stereo not drawn)	-2%	-6	-3%	2.9µM*	3	0%
CCC(CC)C(=O)N1N=C(c2ccc(NS(C)(=O)=O)cc2)CC1c1ccc(C)cc1 (stereo not drawn)	-1%	10	5.2µM*	?	7	-11%
O=C(Nc1ccc(-c2nc3cccnc3s2)cc1)C1CCCO1 (stereo not drawn)	-21%	13	-10%	84%	17	-9%
COc1ccc(NC(=O)Cc2coc3cc(C)c(C(C)C)cc23)cc1S(=O)(=O)N1CCOCC1	-14%	-7	?	?	1	2%
COc1cc(Cl)ccc1OCc1cc(C(=O)N(C)Cc2nnc(C)o2)no1	2%	17	-25%	22%	35*	1%
Cc1ccc(-c2nc(C(Cl)Cl)c3ccccc3n2)cc1	0%	5	?	?	2	-4%
COc1ccc(C(=O)N/N=C/c2ccc(OC)c(CN3CCCc4ccccc43)c2)cc1	-12%	1	18%	1.2µM*	9.4*	?
CC(C)(C)NCC(=O)N/N=C/c1ccc(OCc2ccccc2)cc1	0%	8	32%	-6%	1	0%
CC1=C(C(=O)N(C(C)C)C(C)C)CC(CC(=O)NCc2cccs2)C(=O)N1Cc1ccccc1 (stereo not drawn)	·	·	·	·	·	1%
Cc1ccc(CN(Cc2ccccc2)C(=S)NCC(=O)NCc2cccnc2)o1	5%	-7	-5%	12µM*	12	0%
Cc1cccc(-c2nc(S(=O)(=O)c3ccc(F)cc3)c(NCCCN3CCOCC3)o2)c1	4%	13	13µM*	?	-2	-8%
C/C(=N/NC(=O)CCC(=O)Nc1cccc(Cl)c1)c1ccc(C)cc1	-12%	-5	-3%	0%	-3	12%
C/C(=N/N=C(/N)SCc1ccccc1)C(C)(C)C	1%	37	-14%	27%	27*	-3%
CCN1C/C(=C\c2cccc([N+](=O)[O-])c2)C(=O)/C(=C/c2cccc([N+](=O)[O-])c2)C1	-27%	-3	42%	2.9µM*	-2	-12%
CC(=O)Nc1ccc(NC(=O)CSc2ccc([N+](=O)[O-])cn2)cc1	-1%	4	22%	-2%	-3	-12%
Nc1ncc(-c2ccc([N+](=O)[O-])cc2)cn1	-3%	-4	-91%	42%	-1	-15%
COc1ccc(OC)c(NS(=O)(=O)Cc2ccccc2)c1	-8%	9	·	·	-1	·
O=C(NN=C1CCCCCC1)c1cccs1	-3%	92*	?	6%	61*	57%
Cc1cccc(Nc2cc(C)c3c(O)cccc3n2)c1C	-25%	92*	1%	0.74µM*	32*	?
CCc1cccc(NC(=O)Cn2cc(C=O)c3ccccc32)c1	-2%	19	?	13%	-9	-4%
Fc1ccc(-c2nnc(CSc3nnc4ccccn34)o2)cc1	5%	22	129%	95%	40*	-16%
CC1=C(C(=O)Nc2cccc(C(=O)N3CCC(C(N)=O)CC3)c2)SCCO1	-2%	20	-2%	13%	-6	11%
SMILES	SARS PLpro yeast	Shiga toxin inh	Pf growth 96h	Pf growth 48h	CHX counter	AMA1-RON2 inh
CCOC(=O)CC1(C)NC(C(=O)O)C(C)(C)S1 (stereo not drawn)	·	·	·	·	·	44%
Nc1nnc(Cc2ccccc2F)s1	0%	-10	i	27%	2	-9%
C/C(=N\NC(=O)c1nnn(-c2nonc2N)c1C)c1ccc(OCc2ccccc2)cc1	0%	57*	5%	50%	22*	10%
COc1cccc(CNC(=O)C(=O)NCC2OCCCN2S(=O)(=O)c2cc(C)ccc2C)c1 (stereo not drawn)	2%	-6	?	?	3	16%
CN(Cc1cccc(F)c1)C(=O)c1ccccc1Sc1ccccc1C#N	-12%	18	?	?	9	-8%
COC(=O)c1ccc(-c2nc3ccccc3[nH]2)cc1	-56%	+	56%	56%	63*	-2%

Screens (PubChem)
